The values that follow come from PubChem BioAssay (EPA / NIEHS).

Test [1] can be described thus: BSK_4H_Eotaxin3: BioMAP Diversity Plus: 4H Assay for Eotaxin 3 Biomarker Activity (AID 2283000).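 Further: CCL26 protein level quantified by ELISA in parallel with SRB cytotoxicity check.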 Particulars: primary human endothelial cells (HUVEC); actives raise or lower the signal. Put shortly: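 HUVEC, 24 h post-dose, ELISA for Eotaxin-3/CCL26. Gain or loss of signal fitted bidirectionally vs DMSO baseline.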
For test [2], the target named is human Peroxisome Proliferator-activated Receptor alpha (PPARa), PPARA (gene 5465) (UniProt Q07869). The experiment in a line: ATG_PPARa_TRANS: Attagene TRANS-FACTORIAL HepG2 Assay for human Peroxisome Proliferator-activated Receptor alpha (PPARa) (AID 2283001; active means hit-call score of the fitted dose curve at least 0.9, where 1 is the maximum). Put shortly:
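Gain-of-signal endpoint: reporter mRNA induction relative to DMSO, detected by fluorescent RT-PCR and capillary electrophoresis. HepG2 cells transiently carried GAL4-UAS-driven reporter units plus NR-Gal4 fusion; exposure lasted 24 h.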

The target in test [3] is human Retinoic Acid Receptor beta (RARb), RARB (gene 5915) (UniProt P10826). The test is described as follows: ATG_RARb_TRANS: Attagene TRANS-FACTORIAL HepG2 Assay for human Retinoic Acid Receptor beta (AID 2283004; active means hit-call score of the fitted dose curve at least 0.9, where 1 is the maximum). Put shortly: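 HepG2 cells transiently transfected with multiplexed GAL4-UAS reporter units expressing chimeric NR–Gal4 fusions; 24 h compound exposure. Reporter mRNA quantified by RT-PCR, 6-FAM labelling, HpaI digestion and capillary electrophoresis; gain-of-signal fitted against DMSO baseline.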
human Retinoic Acid Receptor beta (RARb), RARB (gene 5915), sequence (P10826 whole entry, looked up, the tested form may be a part): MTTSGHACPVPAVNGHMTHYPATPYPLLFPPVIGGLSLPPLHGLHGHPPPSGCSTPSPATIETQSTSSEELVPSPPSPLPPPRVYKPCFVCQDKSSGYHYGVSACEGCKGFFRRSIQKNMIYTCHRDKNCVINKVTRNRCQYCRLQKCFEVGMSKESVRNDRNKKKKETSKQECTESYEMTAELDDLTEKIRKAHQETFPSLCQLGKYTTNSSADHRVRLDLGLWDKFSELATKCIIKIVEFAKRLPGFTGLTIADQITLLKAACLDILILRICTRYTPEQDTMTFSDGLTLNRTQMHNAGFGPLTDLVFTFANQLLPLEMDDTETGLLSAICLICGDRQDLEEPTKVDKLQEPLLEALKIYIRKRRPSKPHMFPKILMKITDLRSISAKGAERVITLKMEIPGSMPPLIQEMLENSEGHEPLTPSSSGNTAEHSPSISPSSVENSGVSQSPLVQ

Test [4] deals with Retinoic acid receptor alpha (Homo sapiens) (UniProt P10276). The test is described as follows: ATG_RARa_TRANS: Attagene TRANS-FACTORIAL HepG2 Assay for human Retinoic Acid Receptor alpha (RARa) (AID 2283005; active means hit-call score of the fitted dose curve at least 0.9, where 1 is the maximum;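 on AC50: potency for increased reporter signal meaning RARa activation over DMSO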). Put shortly: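 HepG2 cells transiently transfected with multiple reporter units expressing chimeric RARα-GAL4 fusion, with GAL4-UAS-driven reporters. After 24 h compound exposure, reporter mRNA induction quantified by RT-PCR and capillary electrophoresis with fluorescent labeling; gain-of-signal fitted relative to DMSO control.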
Retinoic acid receptor alpha (Homo sapiens), sequence (P10276 whole entry, looked up, the tested form may be a part): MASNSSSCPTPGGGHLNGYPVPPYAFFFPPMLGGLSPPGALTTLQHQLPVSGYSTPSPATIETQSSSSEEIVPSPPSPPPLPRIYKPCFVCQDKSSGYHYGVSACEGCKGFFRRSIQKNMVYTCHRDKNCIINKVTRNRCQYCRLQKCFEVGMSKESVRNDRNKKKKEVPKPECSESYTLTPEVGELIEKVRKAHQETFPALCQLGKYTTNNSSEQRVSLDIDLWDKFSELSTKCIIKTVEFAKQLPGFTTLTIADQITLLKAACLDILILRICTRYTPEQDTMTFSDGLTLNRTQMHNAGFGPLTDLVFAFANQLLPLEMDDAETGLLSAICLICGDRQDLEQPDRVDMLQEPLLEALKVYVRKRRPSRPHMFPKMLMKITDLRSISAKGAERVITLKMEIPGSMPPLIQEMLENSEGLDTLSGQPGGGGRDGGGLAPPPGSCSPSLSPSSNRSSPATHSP

A short description of test [5]: BSK_3C_Proliferation: Cell Proliferation Assessment in the BioMAP Diversity Plus: 3C Assay (AID 2283006).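 On AC50: potency may reflect either rise or fall in cell number versus DMSO.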 As to conditions: primary human endothelial cells (HUVEC). Put shortly: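 Read-out is total protein by SRB absorbance at 560 nm, taken as a proxy for relative cell number. Primary human umbilical vein endothelium cultured below confluence was dosed for 48 h, TCA-fixed and SRB-stained; curves were fitted bidirectionally versus DMSO.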

Test [6] deals with Nuclear receptor subfamily 1 group I member 2 (Homo sapiens) (UniProt O75469). The test is described as follows: ATG_PXR_TRANS: Attagene TRANS-FACTORIAL HepG2 Assay for human Pregnane X Receptor (PXR) (AID 2283008; active means hit-call score of the fitted dose curve at least 0.9, where 1 is the maximum). Put shortly: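 Fluorescence intensity of FAM-labelled, HpaI-digested reporter amplicons, separated by capillary electrophoresis, quantifies induction. HepG2 cells with PXR-Gal4 trans-reporter system were exposed 24 h; DMSO defines baseline.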
Nuclear receptor subfamily 1 group I member 2 (Homo sapiens), sequence (O75469 whole entry, looked up, the tested form may be a part): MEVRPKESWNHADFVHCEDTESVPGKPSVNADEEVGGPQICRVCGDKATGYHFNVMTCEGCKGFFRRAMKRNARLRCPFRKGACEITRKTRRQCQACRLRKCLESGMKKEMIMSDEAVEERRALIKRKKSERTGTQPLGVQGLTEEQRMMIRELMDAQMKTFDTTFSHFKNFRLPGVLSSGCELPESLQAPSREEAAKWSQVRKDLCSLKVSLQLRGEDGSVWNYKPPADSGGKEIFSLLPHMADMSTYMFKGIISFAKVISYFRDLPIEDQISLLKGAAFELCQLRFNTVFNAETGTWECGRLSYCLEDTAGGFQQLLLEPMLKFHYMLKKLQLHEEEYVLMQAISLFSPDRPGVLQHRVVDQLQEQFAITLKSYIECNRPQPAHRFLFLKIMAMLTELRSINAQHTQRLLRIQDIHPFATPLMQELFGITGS

The target in test [7] is human Retinoic Acid Receptor gamma (RARg), RARG (gene 5916) (UniProt P13631). The experiment in a line: ATG_RARg_TRANS: Attagene TRANS-FACTORIAL HepG2 Assay for human Retinoic Acid Receptor gamma (RARg) (AID 2283009; active means hit-call score of the fitted dose curve at least 0.9, where 1 is the maximum). Put shortly: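 Transient transfection of HepG2 with multi-reporter constructs, then 24 h chemical treatment. Total RNA isolated, reverse-transcribed, PCR-amplified, fluorescently labelled and resolved by capillary electrophoresis; activity scored as mRNA induction versus DMSO.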
human Retinoic Acid Receptor gamma (RARg), RARG (gene 5916), sequence (P13631 whole entry, looked up): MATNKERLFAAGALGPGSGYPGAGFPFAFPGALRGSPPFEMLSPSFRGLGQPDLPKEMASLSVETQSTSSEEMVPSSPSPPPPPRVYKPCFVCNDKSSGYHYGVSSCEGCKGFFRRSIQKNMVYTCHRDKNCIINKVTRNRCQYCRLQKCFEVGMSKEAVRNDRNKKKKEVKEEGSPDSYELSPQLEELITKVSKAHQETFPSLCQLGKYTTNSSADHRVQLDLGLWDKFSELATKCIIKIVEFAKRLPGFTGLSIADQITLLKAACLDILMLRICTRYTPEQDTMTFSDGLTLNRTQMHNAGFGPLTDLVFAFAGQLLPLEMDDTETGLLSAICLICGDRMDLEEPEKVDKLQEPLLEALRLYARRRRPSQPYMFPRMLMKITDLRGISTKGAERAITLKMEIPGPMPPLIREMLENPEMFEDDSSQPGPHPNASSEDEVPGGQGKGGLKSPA

In test [8] the target is human RAR-related Orphan Receptor beta (RORb), RORB (gene 6096) (UniProt Q92753). The test is described as follows: ATG_RORb_TRANS: Attagene TRANS-FACTORIAL HepG2 Assay for human RAR-related Orphan Receptor beta (RORb) (AID 2283010; active means hit-call score of the fitted dose curve at least 0.9, where 1 is the maximum). Put shortly: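 Readout is reporter-gene mRNA induction, detected as fluorescence after RT-PCR and capillary electrophoresis, fitted for gain of signal against DMSO controls. Transiently transfected HepG2 liver cells carrying GAL4-UAS reporter constructs were treated for 24 hours.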
human RAR-related Orphan Receptor beta (RORb), RORB (gene 6096), sequence (Q92753 whole entry, looked up, the tested form may be a part): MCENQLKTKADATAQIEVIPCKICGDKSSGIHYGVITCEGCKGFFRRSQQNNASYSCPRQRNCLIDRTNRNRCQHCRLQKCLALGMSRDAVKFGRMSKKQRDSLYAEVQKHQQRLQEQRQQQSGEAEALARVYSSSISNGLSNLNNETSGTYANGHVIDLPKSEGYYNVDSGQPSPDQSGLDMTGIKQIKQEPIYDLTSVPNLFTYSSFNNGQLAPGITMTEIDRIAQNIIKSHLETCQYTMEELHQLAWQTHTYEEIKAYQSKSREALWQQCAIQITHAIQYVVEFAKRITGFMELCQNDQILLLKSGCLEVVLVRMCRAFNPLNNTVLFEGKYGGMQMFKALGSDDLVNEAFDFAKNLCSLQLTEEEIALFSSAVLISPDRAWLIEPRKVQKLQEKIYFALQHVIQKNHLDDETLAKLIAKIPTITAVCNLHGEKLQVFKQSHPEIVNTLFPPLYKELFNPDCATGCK

Test [9] has as its target human RAR-related Orphan Receptor gamma (RORg), RORC (gene 6097) (UniProt P51449). The test is described as follows: ATG_RORg_TRANS: Attagene TRANS-FACTORIAL HepG2 Assay for human RAR-related Orphan Receptor gamma (RORg) (AID 2283011; active means hit-call score of the fitted dose curve at least 0.9, where 1 is the maximum). Put shortly: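 Readout: reporter transcript induction (RT-PCR, fluorescent primer extension, capillary electrophoresis) after 24 h compound exposure of transiently transfected HepG2 cells carrying a RORg-Gal4 chimera and GAL4-UAS reporters; DMSO served as baseline, with increasing signal fitted.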

The target in test [10] is Retinoic acid receptor RXR-alpha (Homo sapiens) (UniProt P19793). The experiment in a line: ATG_RXRa_TRANS: Attagene TRANS-FACTORIAL HepG2 Assay for human Retinoid X Receptor alpha (RXRa) (AID 2283012; active means hit-call score of the fitted dose curve at least 0.9, where 1 is the maximum). Put shortly: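 Transient transfection of human HepG2 with multiple GAL4-UAS reporter constructs; 24 h compound exposure; total RNA isolated, reverse-transcribed, PCR-amplified, 6-FAM labelled, HpaI-cut, resolved by capillary electrophoresis. Positive-direction fit versus DMSO.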
Retinoic acid receptor RXR-alpha (Homo sapiens), sequence (P19793 whole entry, looked up, the tested form may be a part): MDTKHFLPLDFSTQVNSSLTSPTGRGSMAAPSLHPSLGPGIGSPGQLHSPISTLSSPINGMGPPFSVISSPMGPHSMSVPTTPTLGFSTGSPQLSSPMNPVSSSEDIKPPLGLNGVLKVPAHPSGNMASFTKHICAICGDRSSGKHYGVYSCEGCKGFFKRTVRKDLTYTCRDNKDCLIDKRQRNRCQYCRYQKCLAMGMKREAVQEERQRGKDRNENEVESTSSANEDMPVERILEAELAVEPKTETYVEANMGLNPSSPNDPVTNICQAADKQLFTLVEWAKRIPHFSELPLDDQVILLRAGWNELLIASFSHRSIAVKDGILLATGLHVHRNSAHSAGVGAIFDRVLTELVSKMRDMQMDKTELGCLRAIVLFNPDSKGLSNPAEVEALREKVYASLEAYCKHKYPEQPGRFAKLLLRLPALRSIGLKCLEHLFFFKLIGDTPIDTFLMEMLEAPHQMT

For test [11], the target named is human Retinoid X Receptor beta (RXRb), RXRB (gene 6257) (UniProt P28702). The test is described as follows: ATG_RXRb_TRANS: Attagene TRANS-FACTORIAL HepG2 Assay for human Retinoid X Receptor beta (RXRb) (AID 2283013; active means hit-call score of the fitted dose curve at least 0.9, where 1 is the maximum). Put shortly:
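Transfect HepG2 with GAL4-UAS multi-reporter constructs (chimeric NR-Gal4, TRANS format); dose compound 24 h; isolate RNA, RT-PCR, FAM primer extension, HpaI digest; quantify by capillary electrophoresis; positive direction vs DMSO.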

Read-out in test [12]: E-selectin (Homo sapiens) (UniProt P16581)
The test is described as follows: BSK_3C_Eselectin: BioMAP Diversity Plus: 3C Assay for Eselectin Biomarker Activity (AID 2283015).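 Further: cell surface E-selectin protein quantified by ELISA 24 h after dosing.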 Particulars: primary human endothelial cells (HUVEC); actives raise or lower the signal. Put shortly:
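Primary human umbilical vein endothelial cells (3C system) were dosed with chemical and cell-surface E-selectin measured by ELISA 24 h later. Bidirectional curve fitting used DMSO as negative control and baseline.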

Read-out in test [13]: Interleukin-1 alpha (IL1a), IL1A (gene 3552)
The test is described as follows: BSK_BE3C_IL1a: BioMAP Diversity Plus: BE3C Assay for Interleukin-1 alpha (IL1a) Biomarker Activity (AID 2283016). Particulars: primary human bronchial epithelial cells; actives raise or lower the signal. Put shortly:
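BE3C primary human bronchial epithelium; cpd 24 h; IL-1a by ELISA; bidirectional fit vs DMSO; parallel SRB (0.1% SRB, 10% TCA fix, 560 nm) for cytotoxicity.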

Read-out in test [14]: Monocyte Chemoattractant Protein-1 (MCP1), CCL2 (gene 6347)
The experiment in a line: BSK_3C_MCP1: BioMAP Diversity Plus: 3C Assay for Monocyte Chemoattractant Protein-1 (MCP1) Biomarker Activity (AID 2283017). As to conditions: primary human endothelial cells (HUVEC); actives raise or lower the signal. Put shortly: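 Primary human umbilical vein endothelial cells (3C system) were exposed to test chemical for 24 h, after which MCP-1 was quantified by ELISA. Activity was fitted bidirectionally against DMSO as negative control and baseline.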

Read-out in test [15]: Monocyte Chemoattractant Protein-1 (MCP1), CCL2 (gene 6347)
The experiment in a line: BSK_4H_MCP1: BioMAP Diversity Plus: 4H Assay for Monocyte Chemoattractant Protein-1 (MCP1) Biomarker Activity (AID 2283018). As to conditions: primary human endothelial cells (HUVEC); actives raise or lower the signal. Put shortly:
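ELISA read-out of MCP-1 from human vascular endothelial primary cells taken at 24 hours after compound exposure. Activity was fitted in both directions relative to DMSO, which served as negative control.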

Read-out in test [16]: Human Leukocyte Antigen - DR isotype (HLADR), HLA-DRA (gene 3122)
The test is described as follows: BSK_3C_HLADR: BioMAP Diversity Plus: 3C Assay for Human Leukocyte Antigen - DR isotype (HLADR) Biomarker Activity (AID 2283019). As to conditions: primary human endothelial cells (HUVEC); actives raise or lower the signal. Put shortly: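 Primary human umbilical vein endothelial cells (3C system) were dosed with compound and cell-surface HLA-DR was quantified by ELISA at 24 h. Activity was fitted bidirectionally against DMSO as negative control and baseline.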

Read-out in test [17]: Interleukin-8 (IL8), CXCL8 (gene 3576)
The experiment in a line: BSK_3C_IL8: BioMAP Diversity Plus: 3C Assay for Interleukin-8 (IL8) Biomarker Activity (AID 2283020). As to conditions: primary human endothelial cells (HUVEC); actives raise or lower the signal. Put shortly: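 ELISA read-out of IL-8 from human umbilical vein endothelium, measured 24 h after chemical dosing. Activity is expressed relative to DMSO negative control, with both increases and decreases fitted.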

The target of test [18] is human Thyroid Receptor alpha (THRa1), THRA (gene 7067) (UniProt P10827). The experiment in a line: ATG_THRa1_TRANS: Attagene TRANS-FACTORIAL HepG2 Assay for human Thyroid Receptor alpha (THRa1) (AID 2283014; active means hit-call score of the fitted dose curve at least 0.9, where 1 is the maximum). Put shortly: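 HepG2 cells transiently transfected with multiplexed GAL4-UAS reporter units for exogenous chimeric THRa1-Gal4; reporter mRNA measured 24 h after dosing by RT-PCR, 6-FAM labelling, HpaI digestion and capillary electrophoresis. Gain-of-signal fitted versus DMSO baseline.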

The target of test [19] is Peroxisome proliferator-activated receptor gamma (Homo sapiens) (UniProt P37231). The experiment in a line: ATG_PPARg_TRANS: Attagene TRANS-FACTORIAL HepG2 Assay for human Peroxisome Proliferator-activated Receptor-gamma (PPARg) (AID 2283007; active means hit-call score of the fitted dose curve at least 0.9, where 1 is the maximum). Put shortly:
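Read-out: reporter mRNA induction, detected by fluorescence after RT-PCR and capillary electrophoresis. Transiently transfected human HepG2 liver cells carrying a chimeric NR-Gal4 construct were dosed for 24 h; activity was fitted upward relative to DMSO.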

Molecules are shown by their SMILES. Results filed as inconclusive are left out. The source made the active and inactive calls. How the source made its calls, unless noted: active means hit-call score of the fitted dose curve at least 0.9, where 1 is the maximum; inactive means score below 0.9.

human Retinoid X Receptor beta (RXRb), RXRB (gene 6257), sequence (P28702 whole entry, looked up, the tested form may be a part): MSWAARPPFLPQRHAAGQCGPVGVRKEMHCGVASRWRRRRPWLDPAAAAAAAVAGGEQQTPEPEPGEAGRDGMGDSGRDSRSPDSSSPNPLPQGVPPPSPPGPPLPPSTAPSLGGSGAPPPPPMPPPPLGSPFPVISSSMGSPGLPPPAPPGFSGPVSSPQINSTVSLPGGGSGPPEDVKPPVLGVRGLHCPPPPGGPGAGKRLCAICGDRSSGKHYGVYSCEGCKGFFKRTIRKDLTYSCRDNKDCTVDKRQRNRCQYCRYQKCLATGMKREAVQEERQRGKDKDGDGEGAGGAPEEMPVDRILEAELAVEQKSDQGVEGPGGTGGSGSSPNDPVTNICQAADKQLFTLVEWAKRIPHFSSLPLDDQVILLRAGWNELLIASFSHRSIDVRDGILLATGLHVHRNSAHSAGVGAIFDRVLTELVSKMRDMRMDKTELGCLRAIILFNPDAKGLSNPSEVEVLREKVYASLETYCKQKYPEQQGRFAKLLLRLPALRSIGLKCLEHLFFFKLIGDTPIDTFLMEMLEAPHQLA
E-selectin (Homo sapiens), sequence (P16581 whole entry, looked up): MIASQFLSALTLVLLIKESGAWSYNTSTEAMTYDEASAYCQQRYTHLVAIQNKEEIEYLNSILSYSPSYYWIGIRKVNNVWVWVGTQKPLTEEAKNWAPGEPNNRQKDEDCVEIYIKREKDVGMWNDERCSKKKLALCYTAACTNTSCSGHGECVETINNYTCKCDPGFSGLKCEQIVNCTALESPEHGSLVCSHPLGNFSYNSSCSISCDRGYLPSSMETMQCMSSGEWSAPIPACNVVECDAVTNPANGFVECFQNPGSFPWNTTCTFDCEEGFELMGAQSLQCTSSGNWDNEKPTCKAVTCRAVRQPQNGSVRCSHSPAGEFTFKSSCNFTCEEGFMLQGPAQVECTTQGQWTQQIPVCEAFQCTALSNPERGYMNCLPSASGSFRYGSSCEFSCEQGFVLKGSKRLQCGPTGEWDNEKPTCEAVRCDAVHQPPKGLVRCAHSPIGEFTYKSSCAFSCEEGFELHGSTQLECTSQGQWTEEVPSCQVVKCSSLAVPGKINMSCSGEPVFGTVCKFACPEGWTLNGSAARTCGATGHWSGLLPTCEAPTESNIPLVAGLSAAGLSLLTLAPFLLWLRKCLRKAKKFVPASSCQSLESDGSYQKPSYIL
human Peroxisome Proliferator-activated Receptor alpha (PPARa), PPARA (gene 5465), sequence (Q07869 whole entry, looked up, the tested form may be a part): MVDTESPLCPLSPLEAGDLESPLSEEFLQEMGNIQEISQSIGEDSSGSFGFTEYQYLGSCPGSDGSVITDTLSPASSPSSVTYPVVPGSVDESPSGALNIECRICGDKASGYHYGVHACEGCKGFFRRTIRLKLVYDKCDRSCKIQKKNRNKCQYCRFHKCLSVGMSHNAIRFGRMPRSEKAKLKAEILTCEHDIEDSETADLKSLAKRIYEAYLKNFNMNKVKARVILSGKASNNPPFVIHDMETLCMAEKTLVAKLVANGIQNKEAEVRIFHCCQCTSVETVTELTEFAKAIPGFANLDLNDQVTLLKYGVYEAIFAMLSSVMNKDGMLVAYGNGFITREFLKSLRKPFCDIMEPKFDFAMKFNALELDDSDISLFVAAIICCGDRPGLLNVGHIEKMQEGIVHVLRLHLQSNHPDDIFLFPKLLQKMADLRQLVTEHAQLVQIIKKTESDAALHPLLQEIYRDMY
human RAR-related Orphan Receptor gamma (RORg), RORC (gene 6097), sequence (P51449 whole entry, looked up, the tested form may be a part): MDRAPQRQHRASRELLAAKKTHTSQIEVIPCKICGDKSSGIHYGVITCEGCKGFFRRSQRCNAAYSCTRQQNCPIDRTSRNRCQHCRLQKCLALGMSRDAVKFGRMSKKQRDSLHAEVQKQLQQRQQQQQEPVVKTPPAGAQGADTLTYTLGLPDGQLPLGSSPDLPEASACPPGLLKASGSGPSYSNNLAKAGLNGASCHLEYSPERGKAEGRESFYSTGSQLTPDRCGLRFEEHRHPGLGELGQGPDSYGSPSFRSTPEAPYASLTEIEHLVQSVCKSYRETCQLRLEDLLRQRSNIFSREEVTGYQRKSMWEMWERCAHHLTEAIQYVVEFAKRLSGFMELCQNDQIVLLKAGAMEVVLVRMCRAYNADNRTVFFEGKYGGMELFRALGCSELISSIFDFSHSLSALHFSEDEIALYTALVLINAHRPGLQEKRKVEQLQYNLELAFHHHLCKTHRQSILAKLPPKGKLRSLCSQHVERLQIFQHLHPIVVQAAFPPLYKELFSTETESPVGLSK

Take `CCOc1nc(C(Cl)(Cl)Cl)ns1`: the result in test [1], in [2], in [3], in [4], in [5] and in [6] was inactive. Moreover, the outcome in [7], in [8], in test [9], in test [10], in test [11] and in test [12] was inactive. Besides, the result in test [13], in test [14], in [15] and in test [17] was inactive. In addition, the half-maximal activity concentration (AC50) in [16] is 13.8 µM (active).
Regarding `CCCCC(C#N)(Cn1cncn1)c1ccc(Cl)cc1` (centres undefined), the outcome in [1], in test [2], in test [3], in test [6], in [7] and in [9] was inactive. The compound was classed as inactive in test [11], in test [12], in test [14], in test [15], in test [16] and in [17]. Moreover, the half-maximal activity concentration (AC50) in [4] is 19.7 µM (active).
On to `Clc1nc(Cl)nc(Nc2ccccc2Cl)n1`, for which the outcome in test [1], in [4], in test [5], in test [6], in test [10] and in [18] was inactive. The result in test [12], in test [14], in test [15], in test [16] and in test [17] was inactive.
`CC1(C)C(C(=O)OC(C#N)c2cccc(Oc3ccccc3)c2)C1(C)C` (centres undefined): the outcome in test [1], in [3], in test [7], in [11], in test [12] and in [13] was inactive. Moreover, the result in [15], in test [16] and in [17] was inactive. Besides, the AC50 in test [4] is 13.7 µM (active); in test [5], 7.92 µM (active); in test [6] it was 9.21 µM (active).
On to `Nc1cnn(-c2ccccc2)c(=O)c1Cl`, for which the result in test [1], in test [2], in [5], in test [8], in test [10] and in [12] was inactive. In addition, the result in test [14], in [15], in [16] and in test [17] was inactive. In addition, the AC50 in [19] is 22.4 µM (active).
